Results as given in PubChem BioAssay.
Activity calls are given as the source filed them. Unless noted, the rule behind the calls is not given here.

What was measured:
[1] = anti-His antibody binders, primary screen, artefact control for SMM control protein annotation, biochemical, small-molecule microarray, 635 nm fluorescence (AID 1128); conditions: anti-His Alexa647 antibody binding, higher = more signal;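 note: score merges feature fluorescence with signal-to-noise for each printed compound spot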
[2] = system: Human papillomavirus type 1a E7 protein (residues 1-88); assay: HPV1a E7 small-molecule binders, primary screen, biochemical, small-molecule microarray, residues 1-88, 635 nm (AID 1129); conditions: small-molecule microarray binding, fluorescence 635 nm; higher = more signal
[3] = molecular target: Focal adhesion kinase 1 (Homo sapiens) (UniProt Q05397); assay: small-molecule microarray binders of FAK, primary screen, biochemical, 635/667 nm fluorescence, BSA, DTT (AID 1130); conditions: PTK2 binding, 635 nm fluorescence, higher = more signal;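 note: composite of spot emission at 667 nm and signal to noise over triplicate slides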
[4] = system: Fibrinogen (Alexa647-labelled); assay: fibrinogen binders on compound microarrays, profiling panel, artefact control for SMM control-protein annotation, biochemical, small-molecule microarray, 635/667 nm fluorescence (AID 1131); conditions: fibrinogen-A647 binding fluorescence, higher = more signal;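 note: z-score merges 667 nm fluorescence with per-spot signal-to-noise over triplicate slides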
[5] = molecular target: Follistatin (Homo sapiens) (UniProt P19883); assay: follistatin binders on small-molecule microarrays, primary screen, biochemical, small-molecule microarray, 635/667 nm fluorescence (AID 1132); conditions: FST binding, 635 nm fluorescence, higher = more signal
[6] = molecular target: Fibroblast growth factor 2 (Homo sapiens) (UniProt P09038); assay: FGF2 binders on small-molecule microarrays, primary screen, biochemical, small-molecule microarray, 635/667 nm fluorescence (AID 1133); conditions: small-molecule microarray binding, FGF2, fluorescence 635/667; higher = more signal
[7] = mitochondrial membrane potential change in A549 cells, profiling panel, cell-based, JC-1 fluorescence, basal, 24 h, 100 nL (AID 1138); conditions: higher = more signal;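 note: A549 lung adenocarcinoma cells under basal conditions with no added stimulus; test concentration not given here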
Lefty1 = Lefty1 binders on small-molecule microarrays, primary screen, biochemical, small-molecule microarray, 635/667 nm fluorescence (AID 1139); conditions: small-molecule microarray binding, fluorescence 635/667; higher = more signal
[8] = system: wheat germ agglutinin (Triticum aestivum), Alexa647-labelled; assay: wheat germ agglutinin binders on compound microarrays, profiling panel, artefact control for SMM control-protein annotation, biochemical, small-molecule microarray, 635/667 nm fluorescence (AID 1140); conditions: WGA-A647 binding, 635 nm fluorescence, higher = more signal;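 note: score merges 667 nm feature emission with signal to noise over triplicate slides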
[9] = molecular target: Luciferin 4-monooxygenase (Photinus pyralis) (UniProt P08659); assay: firefly luciferase enzyme inhibitors, primary screen, biochemical, luminescence, purified enzyme, 2006 set (AID 1141); conditions: SteadyGlo luminescence, 30 min, higher = more signal, called active from +8 up or from −8 down;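 note: cell-free assay with purified firefly luciferase at 100 ng per well in PBS; test concentration not given here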
[10] = system: Wnt5a (protein binding on small-molecule microarray); assay: Wnt5a binders on small-molecule microarray, primary screen, biophysical, 635/667 nm fluorescence (AID 1142); conditions: 635 nm fluorescence, higher = more signal;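 note: fluorescence read at 667 nm with signal to noise per printed feature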
[11] = cell viability in Huh7 cells, primary screen, cytotoxicity control for HCV replication inhibitor project, CellTiter-Glo luminescence, basal, 48 h (AID 1143); conditions: Huh7 HCV replicon, higher = more signal, called active from +8 up or from −8 down;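 note: Huh7 hepatoma cells carrying a hepatitis C replication reporter with no stimulus; test concentration not given here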
[12] = P. aeruginosa biofilm formation inhibitors, primary screen, PAO1 strain, BacTiter-Glo luminescence, LB-PBS (AID 1144); conditions: 12 h, higher = more signal
[13] = CREB reporter modulators without forskolin, primary screen, cell-based, PC12, CRE-LacZ reporter, unstimulated (AID 1145); conditions: no forskolin, luminescence, 4.5 h, higher = more signal, called active from +8 up or from −8 down
[14] = CREB reporter modulators under forskolin, primary screen, cell-based, PC12, CRE-LacZ reporter, forskolin-stimulated (AID 1146); conditions: luminescence, 4.5 h, higher = more signal, called active from +8 up or from −8 down;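 note: PC12 cells with 6xCRE LacZ reporter stimulated by forskolin 10 µM; beta-galactosidase reporter signal reflecting CREB driven transcription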
[15] = molecular target: Streptavidin (Streptomyces avidinii) (UniProt P22629); assay: streptavidin binders on small-molecule microarray, primary screen, artefact control for SMM compound annotation, biophysical, 635/667 nm fluorescence (AID 1147); conditions: streptavidin binding, higher = more signal;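 note: signal reflects streptavidin binding to arrayed compounds as a control protein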
[16] = small-molecule binders of probe aInhba, primary screen, biochemical, small-molecule microarray, 635/667 nm fluorescence (AID 1148); conditions: higher = more signal;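 note: score merges 667nm spot fluorescence with signal-to-noise for antibody binding to printed compounds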
Torsin-1A (Homo sapiens) [17] = molecular target: Torsin-1A (Homo sapiens) (UniProt O14656); assay: torsin A binders from cell lysate, primary screen, small-molecule microarray, wild-type, 635/667 nm (AID 1149); conditions: COS7 hTOR1A-WT lysate, 635 nm fluorescence, higher = more signal
Torsin-1A (Homo sapiens) [18] = molecular target: Torsin-1A (Homo sapiens) (UniProt O14656); assay: small-molecule binders of mutant TOR1A in lysate, primary screen, cell lysate, small-molecule microarray, COS7 lysate, 635/667 nm fluorescence (AID 1150); conditions: COS7 hTOR1A mutant lysate, 635 nm fluorescence, higher = more signal;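 note: score pools 667 nm emission and signal to noise measuring lysate protein binding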
[19] = system: Sonic hedgehog protein (Shh); assay: small-molecule binders of Shh protein, primary screen, biochemical, small-molecule microarray, 635/667 nm fluorescence (AID 1151); conditions: small-molecule microarray binding, 635 nm fluorescence; higher = more signal;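 note: Shh protein binding to compounds spotted on small-molecule microarray slides; score combines spot fluorescence intensity with signal-to-noise across triplicate slides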

Chain of Luciferin 4-monooxygenase (Photinus pyralis) (P08659 whole entry, looked up): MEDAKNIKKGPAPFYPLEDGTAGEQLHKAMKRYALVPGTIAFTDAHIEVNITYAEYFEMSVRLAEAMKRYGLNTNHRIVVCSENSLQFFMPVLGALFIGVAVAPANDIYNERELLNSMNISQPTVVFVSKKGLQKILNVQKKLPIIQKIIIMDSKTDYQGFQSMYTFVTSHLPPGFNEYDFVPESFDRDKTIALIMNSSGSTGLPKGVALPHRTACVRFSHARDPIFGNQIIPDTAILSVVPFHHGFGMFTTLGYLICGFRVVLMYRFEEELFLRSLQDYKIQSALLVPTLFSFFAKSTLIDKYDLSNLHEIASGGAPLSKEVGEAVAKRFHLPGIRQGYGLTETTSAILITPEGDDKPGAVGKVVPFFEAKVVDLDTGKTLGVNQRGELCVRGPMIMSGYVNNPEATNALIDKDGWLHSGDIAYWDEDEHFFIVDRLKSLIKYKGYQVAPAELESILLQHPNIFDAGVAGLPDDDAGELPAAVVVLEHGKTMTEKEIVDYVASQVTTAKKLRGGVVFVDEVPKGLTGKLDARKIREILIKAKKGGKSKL
Chain of Torsin-1A (Homo sapiens) (O14656 whole entry, looked up): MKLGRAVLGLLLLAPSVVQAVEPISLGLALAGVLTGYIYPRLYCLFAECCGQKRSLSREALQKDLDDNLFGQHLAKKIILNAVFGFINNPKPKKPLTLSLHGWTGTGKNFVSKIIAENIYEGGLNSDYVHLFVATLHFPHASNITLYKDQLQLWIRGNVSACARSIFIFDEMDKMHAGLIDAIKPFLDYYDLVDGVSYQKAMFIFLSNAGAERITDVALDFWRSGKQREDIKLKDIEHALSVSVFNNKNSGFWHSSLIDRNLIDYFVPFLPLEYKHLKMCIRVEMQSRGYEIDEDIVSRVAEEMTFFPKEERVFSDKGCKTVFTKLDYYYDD
Chain of Streptavidin (Streptomyces avidinii) (P22629 whole entry, looked up): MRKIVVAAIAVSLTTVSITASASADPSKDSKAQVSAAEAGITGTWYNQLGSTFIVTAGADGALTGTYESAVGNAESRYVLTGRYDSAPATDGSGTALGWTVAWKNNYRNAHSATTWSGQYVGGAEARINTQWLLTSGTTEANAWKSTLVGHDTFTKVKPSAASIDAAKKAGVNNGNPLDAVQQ
Chain of Fibroblast growth factor 2 (Homo sapiens) (P09038 whole entry, looked up): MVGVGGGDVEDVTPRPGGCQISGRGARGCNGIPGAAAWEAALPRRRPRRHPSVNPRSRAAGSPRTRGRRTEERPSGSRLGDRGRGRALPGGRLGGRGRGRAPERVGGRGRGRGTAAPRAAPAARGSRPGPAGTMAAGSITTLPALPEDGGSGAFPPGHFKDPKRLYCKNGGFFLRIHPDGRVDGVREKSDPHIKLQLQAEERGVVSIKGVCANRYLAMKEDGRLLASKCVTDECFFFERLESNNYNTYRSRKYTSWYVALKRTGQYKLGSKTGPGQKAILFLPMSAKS
Chain of Follistatin (Homo sapiens) (P19883 whole entry, looked up): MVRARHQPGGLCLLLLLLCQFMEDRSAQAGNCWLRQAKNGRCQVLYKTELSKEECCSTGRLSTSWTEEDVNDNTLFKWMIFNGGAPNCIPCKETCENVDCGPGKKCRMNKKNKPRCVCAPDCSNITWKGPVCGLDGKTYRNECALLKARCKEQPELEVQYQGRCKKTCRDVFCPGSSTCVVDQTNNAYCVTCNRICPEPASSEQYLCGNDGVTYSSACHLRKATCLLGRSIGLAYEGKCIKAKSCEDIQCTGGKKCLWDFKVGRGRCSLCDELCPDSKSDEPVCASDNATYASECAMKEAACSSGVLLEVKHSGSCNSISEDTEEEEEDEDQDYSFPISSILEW
Chain of Focal adhesion kinase 1 (Homo sapiens) (Q05397 whole entry, looked up): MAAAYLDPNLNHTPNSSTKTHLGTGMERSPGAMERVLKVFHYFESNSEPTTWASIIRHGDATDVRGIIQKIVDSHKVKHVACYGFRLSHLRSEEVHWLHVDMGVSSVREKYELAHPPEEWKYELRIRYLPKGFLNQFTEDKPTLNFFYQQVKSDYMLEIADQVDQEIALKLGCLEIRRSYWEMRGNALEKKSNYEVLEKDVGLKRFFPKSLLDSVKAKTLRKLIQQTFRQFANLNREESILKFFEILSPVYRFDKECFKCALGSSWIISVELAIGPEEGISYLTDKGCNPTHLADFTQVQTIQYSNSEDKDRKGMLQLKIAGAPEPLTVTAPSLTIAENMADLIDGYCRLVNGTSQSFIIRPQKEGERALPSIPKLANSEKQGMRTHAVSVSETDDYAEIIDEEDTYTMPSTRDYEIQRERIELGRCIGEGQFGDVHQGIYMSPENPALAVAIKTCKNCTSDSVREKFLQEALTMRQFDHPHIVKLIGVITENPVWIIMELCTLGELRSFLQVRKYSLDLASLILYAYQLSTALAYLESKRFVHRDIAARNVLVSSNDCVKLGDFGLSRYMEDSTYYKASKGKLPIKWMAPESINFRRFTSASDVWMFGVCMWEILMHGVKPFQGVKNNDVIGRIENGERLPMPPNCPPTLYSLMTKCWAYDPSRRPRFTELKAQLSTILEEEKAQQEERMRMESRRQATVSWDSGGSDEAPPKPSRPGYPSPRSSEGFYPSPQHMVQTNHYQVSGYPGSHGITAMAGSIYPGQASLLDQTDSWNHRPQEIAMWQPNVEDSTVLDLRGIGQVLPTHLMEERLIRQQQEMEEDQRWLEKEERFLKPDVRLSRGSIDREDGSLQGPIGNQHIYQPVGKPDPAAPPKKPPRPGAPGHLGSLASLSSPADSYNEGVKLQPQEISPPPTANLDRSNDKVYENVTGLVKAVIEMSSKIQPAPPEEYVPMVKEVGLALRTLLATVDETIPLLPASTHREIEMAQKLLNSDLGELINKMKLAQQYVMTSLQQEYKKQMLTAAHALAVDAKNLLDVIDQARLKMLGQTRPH

Row | SMILES | composite z-score [1] | composite z-score [2] | composite z-score [3] | composite z-score [4] | composite z-score [5] | composite z-score [6] | z-score [7] | composite z-score (Lefty1) | composite z-score [8] | z-score [9] | composite z-score [10] | z-score [11] | z-score [12] | z-score [13] | z-score [14] | composite z-score [15] | composite z-score [16] | composite z-score (Torsin-1A (Homo sapiens) [17]) | composite z-score (Torsin-1A (Homo sapiens) [18]) | composite z-score [19]
1 | C=CCNC(=O)[C@H]1[C@@H]2C(=O)O[C@@H](c3ccccc3)[C@@H](c3ccccc3)N2[C@@H](c2ccc(O)cc2)[C@]12C(=O)Nc1ccc(C#Cc3ccc(OC)cc3)cc12 | 0.194 | 1.22 | 0.403 | 0.789 | 1.16 | 1.13 | -0.769 | 0.597 | 0.278 | 0.153 (inactive) | 0.555 | -3.44 (inactive) | -0.182 (inactive) | -0.141 (inactive) | 0.468 (inactive) | 0.252 | -0.0523 | 0.11 | 0.117 | 0.667
2 | C=C(CCCC)C(=O)CC[C@H](OC(=O)c1ccccc1-c1ccccc1C(=O)O)c1ccc(CO)o1 | 1.22 | 1.22 | -0.116 | 0.954 | 1.1 | 0.905 | -0.541 | 1.57 | 1.14 | -1.96 (inactive) | 0.123 | 0.0343 (inactive) | -0.976 (inactive) | -0.177 (inactive) | -0.56 (inactive) | 1.5 | 0.0154 | 0.472 | 0.622 | 1.99
3 | [N-]=[N+]=NCc1ccccc1C[C@]1(C(N)=O)N=C(c2ccc(OCCCO)cc2)O[C@H]1c1ccccc1N=[N+]=[N-] | 2.21 | 1.19 | 0.394 | 0.751 | 0.847 | -0.386 | -0.542 | 0.0874 | 1.03 | -10.3 (active) | 0.451 | -1.84 (inactive) | -0.43 (inactive) | -0.254 (inactive) | 0.248 (inactive) | 0.978 | 0.0906 | 0.0331 | 0.652 | -0.413
4 | O=C(NCCN1CCOCC1)[C@@H]1c2ccccc2C(=O)N(Cc2cc(F)cc(C(F)(F)F)c2)[C@H]1c1ccc(CO)cc1 | 0.195 | 0.0794 | 0.205 | -0.732 | 0.687 | -0.77 | 2.17 | 0.314 | -0.254 | -0.183 (inactive) | -0.33 | -0.269 (inactive) | 0.153 (inactive) | 0.378 (inactive) | 0.0284 (inactive) | -0.78 | 0.422 | 0.543 | 0.165 | 1.76
5 | CCCCCCC#C[Si](O[C@H](c1ccccc1)c1cn([C@H](C)c2ccccc2)nn1)(C(C)C)C(C)C | 0.475 | 0.386 | -0.159 | 0.574 | 0.441 | 0.555 | 3.27 | 0.547 | 0.144 | 0.425 (inactive) | -0.0509 | -0.658 (inactive) | 0.121 (inactive) | -0.127 (inactive) | 0.15 (inactive) | 0.247 | -0.361 | 0.381 | 1.26 | 0.573
6 | COc1ccc(C(=O)Nc2cccc(CN3C(=O)[C@@]4(O[C@@H](CCn5cc([C@H](O)c6ccccc6)nn5)[C@H]([Si](C)(C)c5ccc(OC)cc5)[C@H]4C)c4ccccc43)c2)cc1 | 0.669 | 0.138 | 0.638 | 0.528 | 1.19 | 0.612 | -0.175 | 1.01 | 0.443 | 0.39 (inactive) | 0.417 | -6.59 (inactive) | -0.301 (inactive) | 0.833 (inactive) | 0.834 (inactive) | 0.0185 | 0.0714 | -0.12 | 0.377 | 1.89
7 | CC(C)CNC(=O)[C@@]1(C)c2ccccc2C(=O)N(C(C)C)[C@H]1c1ccc(CO)cc1 | -0.105 | -1.79 | 0.175 | -1.07 | -0.0856 | -0.379 | -0.265 | -0.353 | -0.148 | 0.691 (inactive) | -0.16 | 1.09 (inactive) | 0.15 (inactive) | -0.179 (inactive) | -0.568 (inactive) | -1.36 | -0.187 | -0.633 | -1.63 | -0.542
8 | CO[C@H]1O[C@H](CO)[C@@H](OC(=O)Nc2ccc(C(F)(F)F)cc2)[C@H](OC(=O)Nc2ccccc2)[C@@H]1OC(=O)Nc1ccccc1 | 0.817 | 1.18 | 0.132 | 0.944 | 1.21 | 0.21 | -0.191 | 0.41 | 0.58 | -0.72 (inactive) | 0.534 | -3.7 (inactive) | 0.724 (inactive) | 0.904 (inactive) | -1.01 (inactive) | 1.08 | -0.0538 | 0.146 | -0.0359 | 0.934
9 | O=C1[C@H]2C=C(Br)[C@H](C[C@@H]2OCCOCCO)[C@@]12CO2 | 0.141 | 0.314 | -0.0415 | 0.138 | -0.864 | 0.179 | -0.271 | 0.199 | -0.0695 | 0.582 (inactive) | 0.268 | 0.808 (inactive) | 0.199 (inactive) | -1.23 (inactive) | 1.6 (inactive) | 0.138 | -0.118 | -0.428 | -0.385 | 0.0806
